# An excerpt weighted towards active compounds, which were near 2.7% of everything screened.
# NRP1-CendR mod = NRP-1/CendR interaction modulation. 360,000 compounds, 0.85% hits. FAM-RPARPAR peptide binding to NRP-1, fluorescence polarization. inhibition, % at 25 µM. O14786;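 active means inhibition or corrected inhibition above about 18%, plus a signal ratio from 0.5 to 1.5, limit read from the data, passing the limit was not always enough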
# Target sequence (O14786 whole entry, looked up): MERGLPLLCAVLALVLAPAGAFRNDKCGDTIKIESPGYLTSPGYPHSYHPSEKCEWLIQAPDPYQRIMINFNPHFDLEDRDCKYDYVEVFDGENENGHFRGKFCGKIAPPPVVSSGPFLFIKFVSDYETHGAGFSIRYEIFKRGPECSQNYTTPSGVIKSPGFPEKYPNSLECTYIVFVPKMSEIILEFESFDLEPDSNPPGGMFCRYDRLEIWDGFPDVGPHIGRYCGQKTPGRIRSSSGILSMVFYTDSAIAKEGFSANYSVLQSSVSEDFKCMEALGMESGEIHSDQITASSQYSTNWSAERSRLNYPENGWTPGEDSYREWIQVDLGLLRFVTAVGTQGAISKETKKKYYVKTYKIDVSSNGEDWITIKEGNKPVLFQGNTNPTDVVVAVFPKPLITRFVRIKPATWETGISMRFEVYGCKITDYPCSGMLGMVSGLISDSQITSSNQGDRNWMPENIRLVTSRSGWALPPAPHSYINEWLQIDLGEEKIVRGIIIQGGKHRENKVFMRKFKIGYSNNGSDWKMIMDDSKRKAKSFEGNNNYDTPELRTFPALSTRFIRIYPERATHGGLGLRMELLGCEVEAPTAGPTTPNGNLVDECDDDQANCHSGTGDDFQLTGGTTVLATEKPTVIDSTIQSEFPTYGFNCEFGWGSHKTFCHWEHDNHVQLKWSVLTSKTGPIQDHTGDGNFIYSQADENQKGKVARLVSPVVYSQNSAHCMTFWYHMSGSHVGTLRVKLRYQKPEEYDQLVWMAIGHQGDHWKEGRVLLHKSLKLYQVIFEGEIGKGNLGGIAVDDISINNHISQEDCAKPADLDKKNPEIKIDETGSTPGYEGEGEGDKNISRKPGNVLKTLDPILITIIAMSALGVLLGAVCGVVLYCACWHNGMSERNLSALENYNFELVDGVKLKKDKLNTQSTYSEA
# ATG4B inh = ATG4B (human) cysteine protease inhibition. ATG4B cleavage of LC3-PLA2, NBD-HPC fluorescence, 1 h. 340,000 compounds, 0.51% hits. inhibition, % at 8.33 µM. Q9Y4P1; in the data active means inhibition above about 40%
# CFTR F508del cor = correctors of CFTR F508del function in bronchial epithelial cells; CFBE cells, YFP halide quenching; stimulated with forskolin plus potentiator P3; % fluorescence drop versus neutral controls; activity (quench increase), % at 7.58 µM; 350,000 compounds, 0.36% hits;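 active means mean added fluorescence quench of at least 8% versus neutral control, with both replicates also reaching 8%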;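 further: cells transiently co-express mutant CFTR-F508del with the halide-sensitive YFP; corrector assay measuring rescue of mutant channel to the surface after 24 h compound exposure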
# MPTP block = permeability transition pore inhibition | AID 602449 | 360,000 compounds, 1.4% hits | inhibition, % at 10 µM | isolated mouse mitochondria, Ca2+ swelling absorbance, 30 min;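 active means inhibition of 50% or more, scaled per plate between neutral and stimulator controls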;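 further: 0% = DMSO wells given calcium and 100% = 1 mM EGTA wells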
# SKN-1 block = C. elegans SKN-1 inhibition | C. elegans VP596 Pgst-4::GFP/RFP ratio, acrylamide-induced, 24 h | 360,000 compounds, 0.49% hits | inhibition, % at 21.8 µM;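 active means interference check ratio from 0.5 to 1.5 plus GFP to RFP signal ratio inhibition reaching or exceeding a fixed threshold, cut at about 30% in these data, passing the limit was not always enough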
# * = called active by the depositor; / = not tested or not shown.
SMILES,NRP1-CendR mod,ATG4B inh,CFTR F508del cor,MPTP block,SKN-1 block
Cc1ccc(C)c(NC(=O)CSc2nc3c(c(=O)n2C)SC(C)C3)c1 (stereo not drawn),-13.6,-4.0,8.7*,-0.1,-7.1
O=C1CC(c2ccc(Cl)cc2)CC(O)=C1C=NCCO (stereo not drawn),16.2*,7.1,-0.9,0.4,20.2
CCc1nnc(NC(=O)c2cccc(S(=O)(=O)N(C)c3ccccc3)c2)s1,-11.7,-3.3,/,3.1,-2.9
Cc1cc(N2CCOCC2)nc(NCc2ccccc2)n1,-1.6,-1.7,0.7,7.9,12.3
COc1ccc(CNC(=O)C[C@@H]2CC[C@H](NC(=O)c3ccc4c(c3)OCO4)[C@H](CO)O2)cc1,/,/,-2.3,/,/
CC/C(=N\NC(=O)c1c[nH]c2ccccc12)c1cccs1,29.6*,15.3,-0.9,0.3,4.4
Cc1cccc(OCC(=O)Nc2ccncc2)c1,-1.4,-5.7,0.0,21.1,-14.2
Brc1ccc(-c2csc(N/N=C/c3ccco3)n2)cc1,7.5,11.1,-1.7,0.5,65.1*
COc1cccc(C(=O)NC2CCN(CC(=O)NCc3ccccc3OC)CC2)c1,34.5*,-1.4,/,-0.2,-16.6
Oc1ccc(-c2csc(Nc3ccccn3)n2)c(O)c1,13.0,-7.8,0.7,2.6,7.4
CCN(C(=O)COC(=O)CNC(=O)c1ccc(F)cc1)C1CCS(=O)(=O)C1 (stereo not drawn),28.0*,-3.3,-2.8,2.0,3.0
CO[C@@H]1CN(C)C(=O)c2ccc(NC(=O)Nc3ccc(Cl)cc3)cc2OC[C@H](C)NC[C@@H]1C,/,/,-2.3,/,/
COc1ccc(CCNC(=O)COc2nsnc2N2CCOCC2)cc1OC,-4.2,-1.6,/,0.1,39.7*
COc1cc(NC(=O)c2cc3ccccc3cc2O)c(OC)cc1Cl,3.9,24.0,1.4,27.0,-2.2
O=P(c1ccccc1)(c1ccccc1)c1ccccc1C(Br)Br,27.9*,/,0.5,0.0,4.1
c1ccc(OCCCCN2CCCCC2)cc1,-1.3,-3.0,-9.8,-0.6,8.7
Cc1cccc2cc(C#N)c(SCc3nnc(-c4ccccc4[N+](=O)[O-])o3)nc12,31.5*,5.7,/,-0.5,-10.3
Cn1c(=O)c2c(ncn2Cc2ccccc2)n(C)c1=O,-3.9,-2.9,-0.4,-2.8,-2.4
C=CCN1C(=O)NC(c2ccc(OC)cc2)(C(F)(F)F)S/C1=C(\C#N)c1nnc(N2CCOCC2)n1-c1ccccc1 (stereo not drawn),-47.2,5.7,-3.5,2.3,11.2
Cn1cnc(S(=O)(=O)N[C@@H]2CC[C@H](CC(=O)N3CCN(c4ccccc4)CC3)O[C@H]2CO)c1,/,/,0.1,/,/
COc1ccc(S(=O)(=O)N2CCN(C)CC2)cn1,22.4*,-2.4,1.3,-0.9,3.5
O=C(/C=C/Nc1ccc(Oc2ccccc2)cc1)c1ccco1,1.5,31.4,0.6,0.0,81.9*
CC1(C(=O)Nc2ccc3c(c2)OCCO3)CSCC(=O)N1CCCN1CCOCC1 (stereo not drawn),12.8,/,-3.7,0.0,-1.6
CC(=O)Nc1ccc(NC(=O)COc2cc(O)c3c(c2)OC(C)(C)CC3=O)cc1,4.5,-8.4,1.9,-0.8,-1.6
COc1ccc(S(=O)(=O)/N=C2\C=C(Nc3ccc(O)cc3)C(=O)c3ccccc32)cc1,17.8,26.7,7.0,10.2,13.5
SMILES,NRP1-CendR mod,ATG4B inh,CFTR F508del cor,MPTP block,SKN-1 block
CCCNC(=O)[C@H]1[C@H](CO)[C@H]2Cn3c(ccc(-c4ccc(F)cc4)c3=O)[C@H]2N1CC,/,/,-1.4,/,/
CC(=O)Nc1ccc(C=NNc2ccc(S(=O)(=O)Nc3ccccc3C(=O)O)cc2[N+](=O)[O-])cc1,-8.5,10.8,0.0,1.3,18.3
C[C@H]1CN([C@@H](C)CO)C(=O)c2cc(NC(=O)Cc3cn(C)c4ccccc34)ccc2O[C@@H]1CN(C)Cc1ccc(Oc2ccccc2)cc1,/,/,0.4,/,/
CS(=O)(=O)N(CC(=O)N1CCN(c2cccc(Cl)c2)CC1)C1CCCCC1,18.8*,-11.8,/,-3.1,-14.2
CN1CCN(C(=O)C[C@H]2CC[C@H]3[C@@H](COC[C@@H](O)CN3C(=O)C3CCOCC3)O2)CC1,/,/,0.3,/,/
O=C(N/N=C/c1c[nH]c2ccccc12)c1cccc(Cl)c1,2.9,-6.2,1.7,1.1,10.1
CO/N=C\CC(=O)Nc1ccc(Cl)cc1Cl,7.0,-3.0,10.7*,0.2,3.5
CO[C@@H]1CN(C)C(=O)c2cc(NC(C)=O)ccc2OC[C@@H](C)N(CCc2ccccc2)C[C@H]1C,/,/,-0.6,/,/
COc1ccc(/C=C/C(=O)c2nc3ccccc3n2CC(=O)c2ccc(OC)cc2)cc1,2.1,-17.5,/,-0.3,44.5*
CN(c1ccc(OCCOc2ccccc2Cl)cc1)S(=O)(=O)c1ccccc1,-5.5,2.1,8.1*,1.3,-4.8
CCC(C)(C)c1ccc(Oc2cccc(C(=O)O)c2)cc1,9.5,25.1,-4.5,0.5,4.2
COc1ccccc1C(=O)NCCCNC(=O)c1cccnc1,33.0*,-6.5,-0.4,-0.1,26.9
Cc1ccc(OCC(=O)Sc2ccc(C)cc2)cc1,7.3,-0.1,/,-4.1,56.4*
CCOc1cnn(Cc2ccccc2)c(=O)c1SCc1ccccc1,28.3*,-4.2,/,-9.4,-0.8
CN(C)/N=C/C=C1\CC/C(=C\c2ccc(Br)cc2)C1=O,-70.9,-12.4,/,1.9,40.7*
O=C1C=CCC(/C=C/c2ccccc2)O1 (stereo not drawn),/,6.7,14.9*,/,/
C[C@@H]1CN([C@@H](C)CO)C(=O)c2cc(-c3cccc(C#N)c3)cnc2O[C@H]1CN(C)C(=O)C1CC1,/,/,-0.2,/,/
O=C(O)c1cccc(S(=O)(=O)N2CCN(C(c3ccccc3)c3ccccc3)CC2)c1,36.0*,-1.9,-3.7,-1.6,-5.2
CC(C)Oc1cc(NC(=O)CS(=O)CC(=O)N(C)C)c(Cl)cc1Cl (stereo not drawn),25.2*,7.6,3.5,0.0,3.6
C[C@@H]1CN([C@H](C)CO)C(=O)c2cc(-c3ccc(F)cc3)cnc2O[C@@H]1CN(C)C(=O)Cc1ccccc1,/,/,3.1,/,/
Cc1noc(C)c1NC(=O)N(C)C[C@@H]1Oc2ccc(N(C)C)cc2C(=O)N([C@H](C)CO)C[C@@H]1C,/,/,-4.0,/,/
Cc1ccc(S(=O)(=O)Nc2ccc3c(c2)CC(=O)N([C@H](C)CO)C[C@H](C)[C@H](CN(C)S(=O)(=O)c2ccc(F)cc2)O3)cc1,/,/,-1.8,/,/
CC(C)NC(=O)N[C@@H]1CC[C@@H](CC(=O)N2CCCCC2)O[C@H]1CO,/,/,-0.7,/,/
CN(C)S(=O)(=O)c1ccc(-c2csc(N/N=C/c3ccco3)n2)cc1,-12.1,-2.1,-1.7,14.2,2.8
